From PubChem BioAssay AID1347383 (Zoeller Lab, School of Medicine, Boston University, 2020)
Activity calls are given as the source filed them.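 The calls were made as follows: active = cell survival after UV exposure 2 SD above solvent-only control wells at 10 µM, confirmed on one or two repeats; inactive = the rest.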

Test: protection of CHO cells from pyrene-fatty acid UV killing, primary screen, phospholipid biosynthesis inhibitor project, ZR-82 cells, Analyticon library, screen 2 (AID 1347383);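 also: survival reflects blocked phospholipid synthesis cutting uptake of the phototoxic fatty acid; compound and fatty acid exposure 3 h then viability read next day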
Conditions: ZR-82 CHO cells, CellTiter Blue, at 10 µM, peroxisome-deficient CHO-K1 variant, with DGAT-1, DGAT-2 and ACAT inhibitors

SMILES | outcome
O=c1ccc2nccc3c4ccccc4n1c23 | inactive
CCCCCCCCCC(O)CC(CC(CC1CC=CC(=O)O1)OC(C)=O)OC(C)=O (stereo unspecified) | inactive
CC1CCCC[C@H]2C(=O)C=C[C@H](O)[C@@H]2CC(=O)O1 (stereo partly specified) | inactive
O=C1c2ccc(O)cc2O[C@@H](c2ccc(O)c(O)c2)[C@@H]1O | inactive
Cc1coc2c1CC1OC1(C)CCC1OC1(C)C2 (stereo unspecified) | inactive
COC1C(=O)CCC2(CO2)C1(O)C1(C)OC1CC=C(C)C (stereo unspecified) | inactive
C=C[C@H](/C=C\c1ccc(O)cc1)c1ccc(O)cc1 | inactive
C=CCC1=CC(OC)(C(C)Cc2ccc3c(c2)OCO3)C(OC)=CC1=O (stereo unspecified) | inactive
COc1cc(OC2O[C@H](CO)[C@@H](O)[C@H](O)[C@H]2O)c2c(=O)c(-c3ccc(O)cc3)coc2c1 (stereo partly specified) | inactive
Oc1cc(O)cc(/C=C/c2ccc(O)c(O)c2)c1 | inactive
C#CC(O)COc1ccc(C(=O)O)cc1 (stereo unspecified) | inactive
CC(=O)OC1CC2C(C)(C)C(=O)C=CC2(C)C2CC(=O)C3=C(CCC3C3=CC(O)OC3=O)C12C (stereo unspecified) | inactive
C=C1C(=O)O[C@@H]2/C=C(\C)CC/C=C(\C(=O)O)C[C@@H](OC(=O)/C(C)=C/C)C12 (stereo partly specified) | inactive
C/C(=C\C(=O)C(C)C1CCC2C3=C(CCC21C)C1(C)CCC(O)C(C)(C)C1(O)CC3)C(C)(C)O (stereo unspecified) | inactive
O=C(O)c1cc(O)c2c(c1)C(=O)c1cccc(O)c1C2=O | inactive
COc1cc(O)c2c(=O)c(-c3ccc(O)cc3O[C@@H]3O[C@H](CO)[C@@H](O)[C@H](O)[C@H]3O)coc2c1 | inactive
C=C(C(=O)O)[C@@H]1CC[C@H](C)[C@@H]2CC(=O)C(C)=C2C1 | inactive
COc1cc2ccc3c(c2cc1OC)N(C)Cc1c(OC)c(OC)cc(OC)c1-3 | inactive
CC(=O)C(C)C(O)C(C)c1ccc(CO)cc1/C=C/CO (stereo unspecified) | inactive
CSCC1OC(n2cnc3c(=O)[nH]cnc32)C(O)C1O (stereo unspecified) | inactive
C=C1C(=O)OC2C1C(O)CC1(C)C(O)CCC(C=O)C21 (stereo unspecified) | inactive
